# CCHF vOTU inh-1: CCHFV vOTU protease inhibitors, primary screen, biochemical, Pep-AMC substrate, fluorescence; Crimean-Congo hemorrhagic fever virus L polyprotein viral ovarian tumor (vOTU) protease …; inhibition, % at 11.5 µM; 370,000 compounds, 0.55% hits; AID 651958, 2012; also: 0% = vehicle wells with enzyme and 100% = no enzyme wells
# ugtP null kill: growth inhibition of ugtP-null S. aureus, primary screen, RN4220 ugtP deletion, OD600; 16 h; growth inhibition, % (concentration not given with the values); AID 1259309, 2017; 330,000 compounds, 0.54% hits; in the data active = growth inhibition above about 68%;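 also: plate controls were untreated wells for no effect and antibiotic for full effect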
# RN4220 kill: growth inhibition of S. aureus RN4220, primary screen, OD600; inhibition, % (concentration not given with the values); 16 h; 330,000 compounds, 0.33% hits; in the data active = inhibition above about 85%;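 also: plate controls were untreated cells for no effect and reference antibiotic for full effect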
# Mtb bLac sens: beta-lactam sensitization of Mtb H37Rv, H37Rv; M. tuberculosis H37Rv growth with meropenem, percent inhibition; inhibition, % at 25 µM; 330,000 compounds, 0.27% hits; call rule not given here;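 also: growth measured after seven days incubation then overnight dye step; 0% = bacteria only wells and 100% = bacteria with antibiotic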
# 3CLpro inhibitor: SARS-CoV 3CLpro protease inhibitors, primary screen, biochemical, quenched FRET; inhibition, % at 6 µM; recombinant SARS-CoV 3CLpro, quenched FRET peptide cleavage; AID 1706, 2009; 290,000 compounds, 0.14% hits; Replicase polyprotein 1ab (Severe acute respiratory syndrome coronavirus), P0C6X7; in the data active = inhibition above about 12%
# MazEF act: activators of E. coli MazEF toxin-antitoxin RNase, primary screen, biochemical, fluorescence, uHTS; activation, % at 20 µM; Endoribonuclease toxin MazF (Escherichia coli (strain K12)), P0AE70; FAM/BHQ RNA-DNA oligo cleavage fluorescence, 5 h; 350,000 compounds, 0.32% hits; in the data active = activation above about 50%
# Target sequence (P0AE70 whole entry, looked up): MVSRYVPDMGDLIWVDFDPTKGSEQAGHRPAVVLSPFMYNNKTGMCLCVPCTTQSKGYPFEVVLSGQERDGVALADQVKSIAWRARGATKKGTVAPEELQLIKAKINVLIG
# CCHF vOTU inh-2: CCHFV vOTU protease inhibitors, confirmation, biochemical, Pep-AMC substrate, fluorescence; 1,900 compounds, 17% hits; inhibition, % at 11.5 µM; shares compounds with CCHF vOTU inh-1; Recombinant CCHFV vOTU
# Numbers without * were called inactive; · = not tested or not shown. Only some compounds are listed: those with a hit (about 1.3% of all), similar ones and a draw of the others. Rule as the data show it, unless noted: active = inhibition above about 30%; inactive = the rest.
SMILES,CCHF vOTU inh-1,ugtP null kill,RN4220 kill,Mtb bLac sens,3CLpro inhibitor,MazEF act,CCHF vOTU inh-2
Cc1cccc(-n2c(SCC(N)=O)nc3c(c2=O)C2(CCCC2)Cc2ccccc2-3)c1,-15.0,74.2,-1.4,4.7,2.2,-5.2,·
COc1ccc(NS(=O)(=O)c2cccc(C(=O)N3CCN(C/C=C/c4ccccc4)CC3)c2)cc1,30.1*,·,·,·,·,10.2,-10.6
CN(CCCN1CCOCC1)C(=O)c1cc(COc2cccc(C(F)(F)F)c2)on1,0.7,1.7,2.0,-6.6,4.7,-24.1,·
COc1ccc([N+](=O)[O-])cc1NC(=S)Nc1ccccc1,9.4,-3.2,7.0,-4.4,-4.9,8.7,·
CN(C)S(=O)(=O)N1CCCN(S(=O)(=O)N(C)C)CC1,44.0*,-4.6,4.1,-9.7,4.4,-5.4,-10.1
Cc1nnc(N/N=C/c2ccccc2C(F)(F)F)n1N,65.1*,·,·,-3.6,2.0,1.4,-8.5
Cc1scc(C(=O)NN=Cc2ccc(OC(C)C)cc2)c1C,·,9.9,-2.6,·,·,·,·
CCCCCCCCN1C(=O)[C@@H](CC(=O)NCCCOCCCC)C[C@@]2(C(=O)OC)C1=C[C@H](COCc1ccccc1)O[C@@H]2C,30.4*,·,·,·,·,·,8.1
CCOc1ccc2c(c1)C(C)=CC(C)(C)N2C(=O)Nc1ccccc1F,71.1*,10.0,3.3,5.0,0.0,9.4,-100.4
O=C1C=C(N2CCCCC2)c2ccccc2C1=O,81.8*,16.6,18.3,-3.6,·,4.1,81.5*
O=C1C2C3C=CC(c4ccccc4)(C2C(=O)N1c1cccc(Cl)c1)C1C(=O)N(c2cccc(Cl)c2)C(=O)C31 (configuration not stated),38.1*,-15.8,10.0,-3.5,-6.0,-5.6,-12.6
CCOc1cc(/C=N/Nc2nnc(C)n2N)ccc1OC(C)=O,85.7*,·,·,2.7,-1.8,3.0,-13.0
O=C(CC=NOCc1c(Cl)cccc1Cl)Oc1ccc(Cl)cc1Cl,·,7.5,-5.4,·,·,·,·
COc1cc(OC)c(NC(=S)Nc2cccc(C(C)=O)c2)cc1Cl,4.1,-1.6,13.1,-10.2,1.2,-0.9,·
CC(=O)NS(=O)(=O)c1ccc(Nc2ccc([N+](=O)[O-])c3nonc23)cc1,29.5*,9.0,5.5,2.9,-1.7,-1.3,12.6
O=C(Nc1cc(Cl)ccc1-n1cncn1)c1ccco1,-1.2,-3.0,3.5,-1.2,3.0,-1.5,·
COC(=O)C1=C(c2ccc(OC)c(OC)c2)CC2CCC1N2C(=O)NC1CC1 (configuration not stated),·,-7.1,-0.9,·,·,·,·
Cc1ccc(C(=O)OCC(=O)Nc2cc(C(C)(C)C)nn2-c2ccccc2)c(O)c1,33.0*,11.4,1.1,-6.2,·,-1.5,-5.6
Cc1nnc(N/N=C/c2ccco2)n1N,88.6*,·,·,-2.7,6.0,5.6,-16.3
COc1cc(/C=C/c2ccc3c(Br)cc(Br)c(O)c3n2)ccc1O,34.7*,99.7*,98.5*,98.7,0.3,-4.7,-17.1
CC(=NNC(=O)COc1ccc(C(C)(C)C)cc1)c1ccc(N2CCOCC2)cc1,·,1.2,1.7,·,·,·,·
CC1(C)CC(=O)C2=C(C1)c1c(ccc3ccccc13)NC2c1ccc(C(=O)O)cc1 (configuration not stated),-108.8,-1.4,7.6,10.1,1.1,-3.5,·
O=c1cc(-c2ccc(O)c(O)c2)oc2c1ccc1ccccc12,33.8*,4.8,-0.7,-2.5,·,119.1*,6.4
CC1=C(C(=O)N2CCOCC2)CC(CC(=O)NCCCN(C)C)C(=O)N1Cc1ccc(F)cc1 (configuration not stated),36.9*,·,·,·,·,·,-10.5
CN1CCS/C1=C/C=C1\SC(=S)N(CC(=O)O)C1=O,34.6*,7.5,1.1,-2.3,0.8,-512.0,10.2
SMILES,CCHF vOTU inh-1,ugtP null kill,RN4220 kill,Mtb bLac sens,3CLpro inhibitor,MazEF act,CCHF vOTU inh-2
CC1(C)Nc2cccc3cccc(c23)N1,33.4*,-1.3,2.7,·,·,-7.6,-104.0
CC(=NNC(=O)C12CCC(C)(C(=O)O1)C2(C)C)c1ccccc1O (configuration not stated),·,-1.7,0.1,·,·,·,·
COc1ccc2c(c1)C(=O)N(c1ccccc1OC)C(=O)C2,6.1,9.2,1.9,14.4,-1.7,-2.5,·
Cc1cc(C(=O)OCC(=O)N2CCCC2)c2ccccc2n1,-13.6,6.2,6.4,7.9,2.9,6.3,·
CCN(CC)c1ccc(CNc2nnnn2C)cc1,-13.2,-0.7,1.8,-4.3,2.7,7.2,·
CCc1c(-c2cccc(F)c2)ncn1CCc1ccccc1OC,29.5*,·,·,·,·,·,-4.1
Cc1cc(C)c2nc(N3C(=O)C(O)=C(C(=O)c4ccco4)C3c3cccc(O)c3)sc2c1 (configuration not stated),35.6*,88.3*,54.4,-5.0,·,3.7,-1.2
CCCCCc1c(-c2ccc(Cl)cc2)ncn1CCc1ccccc1OC,37.1*,·,·,·,·,·,8.3
COc1ccc(-c2nnc(SCC(=O)c3ccc(C)o3)o2)cc1,-6.8,-12.1,8.2,·,-2.2,13.2,·
Cc1[nH]cnc1CN1CCc2c(c3ccccc3n2C)C1=O,71.9*,-2.0,-0.1,1.8,·,6.1,24.5
O=C1/C(=C\c2ccc(O)cc2)SC(=S)N1Cc1ccccc1,4.5,·,·,8.5,2.0,-227.3,·
CC1=C(C(=O)OC(C)C)C2(O)C(=O)c3ccccc3C2(O)N1 (configuration not stated),19.3,9.1,0.2,-5.6,-7.5,3.8,·
CC1=C(C(=O)N(C(C)C)C(C)C)CC(CC(=O)NC2CC2)C(=O)N1Cc1ccc(C(C)(C)C)cc1 (configuration not stated),27.3,·,·,·,·,·,·
CC1=NN(c2ccc(Cl)cc2)C(=O)C1C(c1ccccc1O)c1c(C)[nH]n(-c2ccc(Cl)cc2)c1=O (configuration not stated),·,-2.0,8.9,21.2,5.4,-2.1,·
CC1=C(C(=O)N(C(C)C)C(C)C)CC(CC(=O)NCC2CCCCC2)C(=O)N1Cc1ccc(C(C)(C)C)cc1 (configuration not stated),37.5*,·,·,·,·,·,9.0
CCN1C(=O)C2C(c3ccc(-c4ccc(C(C)=O)cc4)cc3)N3CCC[C@@]3(C(=O)OC)C2C1=O (some centres not stated),·,9.7,4.1,·,·,·,·
CCCCc1ccc(C(C)=NNC(=O)C2CCCC2)cc1,·,8.4,0.6,·,·,·,·
Cc1nnc(N/N=C/c2cccc(OCc3ccc(Cl)c(Cl)c3)c2)n1N,103.0*,·,·,100.1,-1.2,22.5,-9.6
Cc1cc(/C=C(\C#N)C(=O)Nc2ccccc2F)c(C)[nH]1,32.7*,7.4,5.5,-2.5,-0.4,7.2,-2.8
N#C/C(=C/c1ccc([N+](=O)[O-])cc1)C(N)=O,33.8*,·,·,1.2,1.1,-8.4,-24.2

# Screens from PubChem.
